The results in this text go back to PubChem BioAssay (NCATS).

Inconclusive results are not listed. A number with no mark means an inactive call. Calls come from the whole dose curve; as a rule, active = well fitted inhibition curve with a large enough effect; inconclusive = small, poorly fitted or top-dose-only effect; inactive = flat fitted curve, though single readings scatter.
% is set by controls: 0 for no effect and ±100 for the full control effect.

Sequence of Calcium and integrin-binding protein 1 (Homo sapiens) (Q99828 whole entry, looked up): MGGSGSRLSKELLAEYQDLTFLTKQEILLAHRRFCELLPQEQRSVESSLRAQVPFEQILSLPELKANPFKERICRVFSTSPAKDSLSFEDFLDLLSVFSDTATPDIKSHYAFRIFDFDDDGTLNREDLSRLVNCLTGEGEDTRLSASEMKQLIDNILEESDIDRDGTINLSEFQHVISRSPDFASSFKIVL

The assay concerns the target Calcium and integrin-binding protein 1 (Homo sapiens) (UniProt Q99828). The assay can be described thus: Primary qHTS for Identification of Calcium Integrin Binding Protein 1 (CIB1) Competitor (AID 1508620).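 Note: GST tagged CIB1 binding a fluorescein labelled alphaIIb integrin peptide tracer; top concentration of the series differs between compounds.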 The note with it: CIB1-GST / FITC-alphaIIb peptide fluorescence polarization; series mostly up to 57.7 µM; activity change, negative = inhibition: at the top concentration. The procedure, abridged:
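Fluorescence polarization competition: CIB1-GST (1 uM final) preincubated with compound 15 min at room temperature, then FITC-labeled alphaIIb peptide (100 nM final) added for another 15 min. Polarization read at Ex 480/Em 540.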
Regarding `C/C=C(/C)C(=O)O[C@H]1C=C(C)C[C@H](OC(=O)c2ccc(O)cc2)C2[C@](O)(C(C)C)CC[C@@]21C` (some centres not stated), the “activity change, negative = inhibition” value is 2.38% [at 30.2 µM].
Regarding `CC(CO[C@@H]1O[C@H](COC(=O)/C=C/c2ccc(O)c(O)c2)[C@@H](O)[C@H](O)[C@H]1O)C1(O)COC(=O)C1` (some centres not stated), the “activity change, negative = inhibition” value was 1.36%.
To `C[C@@H]1O[C@@H](O[C@H]2[C@H](O)[C@@H](O)[C@H](OC[C@H]3O[C@@H](OC(=O)[C@]45CCC(C)(C)C[C@H]4C4=CCC6[C@@]7(C)C[C@H](O)[C@H](O[C@@H]8O[C@H](CO)[C@@H](O)[C@H](O)[C@H]8O)[C@@](C)(C(=O)O)C7CC[C@@]6(C)[C@]4(C)CC5)[C@H](O[C@@H]4O[C@H](CO)[C@@H](O)[C@H](O)[C@H]4O)[C@@H](O)[C@@H]3O)O[C@@H]2CO)[C@H](O)[C@H](O)[C@H]1O` (some centres not stated) belongs 0.065% [at 12.4 µM].
The same measure for `OCC1=CC[C@@H]2C=CO[C@@H](O[C@@H]3O[C@H](CO)[C@@H](O)[C@H](O)[C@H]3O)[C@H]12`: -2.94%; for `C[C@H]1CC[C@@]2(OC1)O[C@H]1CC3C4CC=C5C[C@H](O)C[C@@H](O[C@@H]6O[C@@H](C)[C@H](O)[C@@H](O)[C@H]6O[C@@H]6O[C@@H](C)[C@H](O)[C@@H](O)[C@H]6O)[C@]5(C)C4CC[C@]3(C)[C@H]1[C@@H]2C` (some centres not stated): 0.158% [at 30.2 µM]; for `C=C[C@H]1[C@H](O[C@@H]2O[C@H](CO[C@@H]3OC[C@](O)(CO)[C@H]3O)[C@@H](O)[C@H](O)[C@H]2O)OC=C2C(=O)OCC[C@H]21`: 0.387%.
Regarding `C=C1CC2[C@]3(C)C(=C(O)C(=O)[C@@]2(C)[C@]2(C(=O)OC)C(=O)C(C)OC(=O)[C@@]12C)C(C)(C)C(=O)CC3O` (some centres not stated), the “activity change, negative = inhibition” value was -4.56%.
